This is part of a sample that, as a whole, favours compounds with a hit. Of some 83,000 tested, about 20% had one in any assay.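 In brief: 96-well plates, 48 h treatment, single concentration, percent growth endpoint.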 The source made the active and inactive calls.

This test relates to CCRF-CEM leukemia. As to the kind of experiment: NCI-60 one-dose screen, 48 h (100 = growth as untreated, 0 = no growth, -100 = all killed). The following applies: 10 µM unless noted. As for the experimental part:
Growth inhibition of the CCRF-CEM human tumor cell line is measured as a screen for anti-cancer activity. Cells are grown in 96 well plates and exposed to the test compound for 48 hours. Compounds are tested at a single concentration, which is 10^-5 M for most compounds. The reported endpoint is percent growth (GI% or GIPRCNT), where numbers from 0 - 100% represent growth inhibition, and numbers from -100% - 0 represent cell death. For example, a value of 40 represents 60% growth inhibition. A value of 0 means no net growth occurred over the course of the experiment. A value of -40 indicates 40% of cells at the beginning of the experiment died by the end of the experiment. A value of -100 means all cells are dead at the end of the experiment.
NCI-60 Human Tumor Cell Lines Screen was performed using the standard one-dose NCI protocol, which is described in more detail at https://dtp.cancer.gov/discovery_development/nci-60/default.htm.
Compounds with GIPRCNT values below 10 were considered active. Activity score was based on GIPRCNT using the following formula: […]
Score is 0 for GIPRCNT values of 100 or above, 50 for GIPRCNT values of 0, and 100 for GIPRCNT values of -100.
`CCCCn1c(-c2ccc(-c3nc(-c4ccc(Cl)cc4)no3)cc2)nc(-c2ccccc2)c1-c1ccccc1`: the growth was 69.7% (inactive).
Consider `COc1ccc(-n2c(N)c(-c3nc4ccccc4[nH]3)cc(C#N)c2=O)cc1`, for which the growth is 98.3% (inactive).
Regarding `CN1CCN(Cc2ccc(NC(=O)c3cncc(C#Cc4cnccc4C#N)c3)cc2C(F)(F)F)CC1`, the growth was 59% (inactive).
For `CCOC(=O)c1c2c(n(-c3ccc(C#N)cc3)c1-c1ccccc1)C=CCC2`, the growth was 95.8% (inactive).
As for `COc1cc(/C=C/C(=O)/C=C/c2cc(OC)c3c(c2OC)OCO3)c(OC)c2c1OCO2`, the figure is 26.5% (inactive); as for `COc1cc(/C=C2\C(=O)Nc3ccc(Br)cc32)cc(OC)c1OC`, 72.8% (inactive).
As for `CCOc1c(B(O)O)cccc1-c1nc2ccc3[nH]ncc3c2c2c1CCCC2`, the figure is 44% (inactive); as for `O=c1ccc(N=Nc2ccc([N+](=O)[O-])cc2)ccc1O`, 34.5% (inactive); as for `c1cc(NCCc2ccncc2)nc(-n2cnc3ccccc32)c1`, 99.8% (inactive).
Turning to `Nc1nn(C(=O)Nc2ccc(Cc3ccccc3)cc2)c2ccc(Cl)cc12`, the growth was 74% (inactive).
In the case of `CC1Cc2c(ncn3c(-c4ccc(F)cc4)nnc23)N(C)c2ccccc21` (stereo not given), the growth was 49.3% (inactive).
As for `CCOC(=O)Cn1c(=O)c2c(c3ccccc3n2C)n2nnc(-c3ccccc3)c12`, the figure is 282% (inactive).
Turning to `CC1=C(C)C(=O)C(Nc2cccc(C(=O)OC(C)(C)C)c2)=C(Br)C1=O`, the growth was 8.53% (active).
Consider `O=C(CCN1C(=O)/C(=C/c2ccc(O)cc2)SC1=S)Nc1ccccc1`, for which the growth was 72.2% (inactive).
`Nc1ccccc1-c1cc2c(c3c1[nH]c1ccccc13)CCCCC2`: the growth is 93.1% (inactive).
The result for `O=C(Nc1nc2ccc(F)cc2s1)c1cccnc1Nc1ccc(Cl)cc1Cl` reads -3.42% (active); that for `CNCCCC12CCC(c3ccccc31)c1ccccc12`, 84.7% (inactive); that for `CNc1nc2c(s1)C(c1cccc(F)c1)CC(=O)N2` (stereo not given), 104% (inactive).
In the case of `O=c1c2cc(F)ccc2sc2c(N3CCNCC3)nc3ccccc3c12`, the growth is -27.5% (active).
Consider `Nc1ccc(Sc2ccc([N+](=O)[O-])c3nonc23)cc1`, for which the growth was 27.7% (inactive).
As for `COc1ccc([C@H]2c3cc(OC)c(OC)cc3C=C(C=O)C2CO)cc1OC` (stereo not given in full), the figure is 56.4% (inactive).
In the case of `Clc1ccc2c(c1)N(CCCN1CCCC1)c1ccccc1S2`, the growth was 36.3% (inactive).
Regarding `CCOc1ccc2nc(SCc3nc4n(n3)S(=O)(=O)c3ccccc3N4C)sc2c1`, the growth was 3.93% (active).
With `O=c1n(Cc2ccc3ccccc3c2)ccn1Cc1ccc2ccccc2c1`, the growth is 117% (inactive).
As to `CCCCC[C@H](O)C/C=C1/C(=O)C=C[C@@H]1C/C=C\CCCC(=O)OC`, the growth was 2.62% (active).
On to `COc1cc(C(=O)c2cnc(-c3cccc4[nH]ccc34)[nH]2)cc(OC)c1OC`, for which the growth is 10.3% (inactive).
Consider `NCCOc1ncccc1/C=C1\c2ccccc2-c2ccc(C(F)F)cc21`, for which the growth is 6.32% (active).
With `O=C(N/N=C/c1c(Cl)cccc1Cl)c1ccc(C(F)(F)F)nc1Nc1cccc(C(F)(F)F)c1`, the growth is -8.45% (active).
On to `C[C@]12CC[C@@H]3c4cc(OC(F)F)c(OS(N)(=O)=O)cc4CC[C@H]3[C@@H]1CC[C@@H]2OS(N)(=O)=O`, for which the growth is 22.9% (inactive).
As for `Cc1cc2[nH]c(=O)c3c4ncccc4cn3c2cc1C`, the growth was 21.7% (inactive).
With `N#Cc1c(-c2ccc(Cl)cc2)nc2c(c(-c3ccccc3)nn2-c2ccccc2)c1-c1ccc(O)cc1`, the growth was 27% (inactive).
For the compound `CCCCNC(=O)Oc1ccc(/C(=C(\C)c2ccc(Cl)cc2)c2ccc(OCCN(CC)CC)cc2)cc1`, the growth was 64.4% (inactive).
As for `C[N+]1=C(/C=C/c2ccc(O)c3ncccc23)C(C)(C)c2ccccc21`, the figure is 75.8% (inactive); as for `Cc1ccc(-c2cnc3sc(C(=O)NCCc4ccccc4)c(C)n23)cc1`, 64.7% (inactive); as for `NCCCNc1nc2ccccc2c2c(=O)c3cc(F)cc(F)c3sc12`, -6.51% (active).
Consider `NS(=O)(=O)c1ccc(N=Nc2ccc(-c3nn4cc(-c5ccccc5)nc4s3)cc2)cc1`, for which the growth is 111% (inactive).
On to `Cc1nc(S(=O)(=O)c2ccccc2)c(S(=O)(=O)Cc2ccc([N+](=O)[O-])cc2)o1`, for which the growth was 82.8% (inactive).
Consider `CN1CCN(CC(=O)N2c3cccc4cccc(c34)N(C(=O)CN3CCN(C)CC3)C2c2cn(-c3ccccc3)nc2-c2cccc([N+](=O)[O-])c2)CC1`, for which the growth is -32% (active).
The result for `CCOC(=O)CC1C(COC(=O)NC)OC(n2cnc3c(NC(=O)Nc4ccccc4)ncnc32)C1O[Si](C)(C)C(C)(C)C` (stereo not given) reads 57.4% (inactive).
On to `CC(=O)O.CN1[CH-]N(Cc2ccc(C#N)cc2)c2ccccc21.[Ag+]`, for which the growth was 24.7% (inactive).

The record behind these values is PubChem BioAssay (NCI).
